A short description of experiment [1]: sensitizers of A549 cells to miR-34 induction, primary screen, imaging, A549 dox-inducible miR-34, nuclei and caspase counts (AID 1347080;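 active = compounds whose cell count with miR-34 switched on is under 0.7 times the count with it off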). The note with it: A549 miR-34 inducible, Hoechst nuclei count, 48 h.
A short description of experiment [2]: survival rescue of mitochondrial mutant cells in low glucose, primary screen, MELAS cybrids, Rieske KO mouse fibroblasts, CellTiter-Glo (AID 1508586;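 also: z relative to plate mean and SD of compound and empty wells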). (In general: ATP-based viability assays read luminescence as a measure of living cells.)
Experiment [3] is described as follows: viability rescue of complex I mutant cybrids, primary screen, cell-based, galactose medium, ATP luminescence (AID 1645843;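 active = z-score of at least 1.8 in each of two replicates, scored against plate mean and spread of sample wells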;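 also: positive z means more ATP and so rescue of galactose-driven cybrid death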). The note with it: complex I mutant cybrid cells, 72 h, stronger effect = higher value.
Experiment [4] addresses NAD(+) hydrolase SARM1 (Homo sapiens) (UniProt Q6SZW1). Kind of experiment: SARM1 TIR NADase inhibitors, cell lysate, NAD-Glo luminescence (AID 1508614;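 active = compound whose remaining NAD level is above about 45 nM, limit read from the data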;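 also: higher remaining NAD means stronger inhibition of SARM1 NADase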). The note with it: SAM-TIR HEK293T lysate NADase, at 1 µM, stronger effect = higher value.
The nature of experiment [5]: liver-stage malaria parasite growth inhibition, primary screen, cell-based, HepG2, luciferase luminescence, HepG2 viability (AID 624349; in the data active = parasite load remaining mostly below about 12%, no sharp cut-off; inactive = mostly above about 10%;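 also: 100% = mean of DMSO negative control wells on the same plate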). The note with it: P. berghei liver stage in HepG2, luciferase luminescence, concentration not given here; parasite load remaining: stronger effect = lower value; viability: measured here: HepG2 viability without parasites.
[6] abbreviates: stronger effect = lower value, cell number ratio, induced over uninduced.
Where [7] appears, read: measured here: relative caspase fold change +Dox/-Dox.
Where [8] appears, read: measured here: total cells with miR-34 induction, stronger effect = lower value.
The mark [9] stands for this setting: measured here: total cells without miR-34 induction.
Where [10] appears, read: MELAS cybrid survival, CellTiter-Glo 48 h, stronger effect = higher value.
Setting [11] is: Rieske KO mouse fibroblast survival, CellTiter-Glo 72 h.

Experimental findings from PubChem BioAssay are described below.

Calls of active or inactive are those of the source.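 The calls were made as follows, unless noted: active = mean z-score across replicates of 1.96 or higher in either the MELAS or the Rieske mutant cell line; inactive = the rest.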

Sequence of NAD(+) hydrolase SARM1 (Homo sapiens) (Q6SZW1 whole entry, looked up): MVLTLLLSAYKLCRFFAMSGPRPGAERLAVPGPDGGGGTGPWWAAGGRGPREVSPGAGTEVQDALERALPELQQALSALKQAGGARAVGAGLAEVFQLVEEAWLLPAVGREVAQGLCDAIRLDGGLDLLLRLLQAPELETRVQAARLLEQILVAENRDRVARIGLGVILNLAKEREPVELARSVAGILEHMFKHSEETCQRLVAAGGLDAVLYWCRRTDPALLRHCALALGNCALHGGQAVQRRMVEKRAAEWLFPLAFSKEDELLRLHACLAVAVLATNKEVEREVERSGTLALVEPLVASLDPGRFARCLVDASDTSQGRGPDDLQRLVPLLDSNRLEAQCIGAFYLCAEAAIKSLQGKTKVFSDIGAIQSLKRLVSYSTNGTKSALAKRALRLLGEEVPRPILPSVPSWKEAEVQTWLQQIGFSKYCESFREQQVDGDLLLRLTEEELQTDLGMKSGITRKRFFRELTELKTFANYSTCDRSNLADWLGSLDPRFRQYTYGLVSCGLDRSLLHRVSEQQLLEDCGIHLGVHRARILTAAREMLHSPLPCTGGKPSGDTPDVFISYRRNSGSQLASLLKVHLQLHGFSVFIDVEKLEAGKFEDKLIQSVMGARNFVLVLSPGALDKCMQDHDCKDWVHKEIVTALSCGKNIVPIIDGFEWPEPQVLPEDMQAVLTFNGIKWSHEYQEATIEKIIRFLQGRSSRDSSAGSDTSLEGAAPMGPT

For the compound `COc1ccc(C=CC(=O)O)cc1O`, the fold change in experiment [1] (setting [6]) is 0.917 (inactive); in experiment [1] (setting [7]) it was 0.34. For the same compound, the cell count stood at 9250 in experiment [1] (setting [8]) and 10100 in experiment [1] (setting [9]). Further, the z-score in experiment [2] (setting [10]) is 0.642 (inactive); in experiment [2] (setting [11]), -0.171; in experiment [3] it was 0.285 (inactive).
Take `CCOc1nc2cccc(C(=O)OCc3oc(=O)oc3C)c2n1Cc1ccc(-c2ccccc2-c2noc(=O)[nH]2)cc1`: the fold change in experiment [1] (setting [6]) is 0.946 (inactive); in experiment [1] (setting [7]), 0.471. Also, the cell count in experiment [1] (setting [8]) is 8160; in experiment [1] (setting [9]), 8630. Moreover, the z-score in experiment [2] (setting [10]) was 0.0175 (inactive); in experiment [2] (setting [11]) it was -0.018. In experiment [4], the remaining NAD is 10 nM (inactive).
Regarding `Cc1csc2ncnc(-c3cccc4ncccc34)c12`, the fold change in experiment [1] (setting [6]) was 0.896 (inactive); in experiment [1] (setting [7]), 0.971. The cell count in experiment [1] (setting [8]) is 7440; in experiment [1] (setting [9]) it was 8300. In addition, the results for the z-score in experiment [2] (setting [10]), in experiment [2] (setting [11]) and in experiment [3] were 0.0854 (inactive), -0.504 and -0.49 (inactive), respectively.
As for `O=S(=O)(O)CCN1CCOCC1`, the fold change in experiment [1] (setting [6]) was 0.906 (inactive); in experiment [1] (setting [7]) it was 0.601. The cell count in experiment [1] (setting [8]) stood at 8760; in experiment [1] (setting [9]), 9670. For the same compound, the z-score in experiment [2] (setting [10]) is -0.907 (inactive); in experiment [2] (setting [11]) it was -0.75; in experiment [3], 0.715 (inactive).
In general, viability refers to the share of living cells, or the viability signal relative to a control. On to `CC1(C)S[C@@H]2[C@H](NC(=O)[C@H](NC(=O)N3CCNC3=O)c3ccccc3)C(=O)N2[C@H]1C(=O)O`, for which the parasite load remaining in experiment [5] was 109% (inactive). In experiment [5], this compound showed a viability of 98.7%. In addition, the fold change in experiment [1] (setting [6]) is 0.917 (inactive); in experiment [1] (setting [7]), 1.11. In addition, the results for the cell count in experiment [1] (setting [8]) and in experiment [1] (setting [9]) were 9220 and 10100, respectively. Besides, the z-score in experiment [2] (setting [10]) was 0.409 (inactive); in experiment [2] (setting [11]) it was -0.381. Also, the remaining NAD in experiment [4] was 10 nM (inactive).
Consider `CCOC(=O)O[C@]1(C(=O)COC(=O)CC)CC[C@H]2[C@@H]3CCC4=CC(=O)C=C[C@]4(C)[C@H]3[C@@H](O)C[C@@]21C`, for which the parasite load remaining in experiment [5] is 80.7% (inactive). In addition, the viability in experiment [5] stood at 80.3%. Besides, the fold change in experiment [1] (setting [6]) is 0.839 (inactive); in experiment [1] (setting [7]), 0.816. The figures for the cell count in experiment [1] (setting [8]) and in experiment [1] (setting [9]) were 5980 and 7130, respectively. The z-score in experiment [2] (setting [10]) was -0.565 (inactive); in experiment [2] (setting [11]), 0.21. The remaining NAD in experiment [4] is 10 nM (inactive).
Turning to `CS(=O)(=O)Nc1ccc(C(=O)O)cc1`, the fold change is 0.918 (inactive) in experiment [1] (setting [6]) and 0.714 in experiment [1] (setting [7]). In addition, the cell count in experiment [1] (setting [8]) came out at 8860; in experiment [1] (setting [9]), 9650. Further, the z-score in experiment [2] (setting [10]) was 0.13 (inactive); in experiment [2] (setting [11]) it was -0.244; in experiment [3] it was 0.365 (inactive).
On to `Cc1nc(NC(=O)NCc2cccc(Cl)c2)nn1C`, for which the fold change in experiment [1] (setting [6]) was 0.889 (inactive); in experiment [1] (setting [7]) it was 2.08. Also, the cell count in experiment [1] (setting [8]) amounted to 8140; in experiment [1] (setting [9]) it was 9160. The z-score in experiment [2] (setting [10]) was 7.52 (active); in experiment [2] (setting [11]) it was 0.00105; in experiment [3], -0.605 (inactive).
As for `COc1ccc(CSc2nnc(-c3ccc4c(c3)OCO4)o2)cc1F`, the fold change in experiment [1] (setting [6]) was 0.89 (inactive); in experiment [1] (setting [7]) it was 0.327. Besides, the cell count is 8570 in experiment [1] (setting [8]) and 9630 in experiment [1] (setting [9]). Further, the z-score in experiment [2] (setting [10]) is 0.835 (inactive); in experiment [2] (setting [11]), -0.403; in experiment [3], 1.06 (inactive).
In the case of `O=C(NCCc1nc2ccc(F)cc2[nH]1)c1cnccn1`, the fold change was 0.896 (inactive) in experiment [1] (setting [6]) and 1.56 in experiment [1] (setting [7]). Also, the cell count in experiment [1] (setting [8]) was found to be 8500; in experiment [1] (setting [9]), 9500. Moreover, the results for the z-score in experiment [2] (setting [10]), in experiment [2] (setting [11]) and in experiment [3] were 0.845 (inactive), -0.308 and -0.435 (inactive), respectively.
